# Paper PMC7862700, “An all-to-all approach to the identification of sequence-specific readers for epigenetic DNA modifications on cytosine”
# Key:
# Assay in all cases: DAPPL (digital affinity profiling via proximity ligation, sequencing); 10 mM Tris-HCl pH 7.5, 50 mM NaCl, 1 mM DTT, 4% glycerol, room temperature, 30 min; GST-TFs on glutathione beads, 16-mer random dsDNA library, 0.1% formaldehyde crosslink after washing; high values mean tight binding
# Details in all cases: protein: recombinant; tags: N-terminal GST; dsDNA, one strand shown
# FLI1 = target: T1, FLI1 (Homo sapiens, UniProt Q01543 1-452)
# T1 sequence: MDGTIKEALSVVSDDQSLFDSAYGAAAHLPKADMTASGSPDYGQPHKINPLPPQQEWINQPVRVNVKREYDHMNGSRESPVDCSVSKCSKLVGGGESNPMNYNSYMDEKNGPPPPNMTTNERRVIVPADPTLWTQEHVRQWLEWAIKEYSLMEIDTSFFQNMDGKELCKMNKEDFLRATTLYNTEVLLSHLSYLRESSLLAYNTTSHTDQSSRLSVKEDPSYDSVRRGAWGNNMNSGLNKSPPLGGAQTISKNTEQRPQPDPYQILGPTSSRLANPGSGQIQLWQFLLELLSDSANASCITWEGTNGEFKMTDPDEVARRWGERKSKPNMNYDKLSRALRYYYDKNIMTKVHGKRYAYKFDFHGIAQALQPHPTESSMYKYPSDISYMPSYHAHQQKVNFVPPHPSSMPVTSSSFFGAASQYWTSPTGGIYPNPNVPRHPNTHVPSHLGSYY
# Outline: (§1)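 Binding signal is defined as a hexamer's read frequency for one factor over its frequency for the tag-only sample. To obtain reads, GST-fused human transcription factors were expressed in yeast, captured on glutathione beads, barcoded with DNA and pooled with that sample. Pools met 200 nmole of a 16-mer random double-stranded DNA library in Tris/NaCl/DTT/glycerol buffer for 30 min at room temperature before washing, 0.1% formaldehyde crosslinking, proximity ligation (BsaI/T4 ligase, 1 h, 37 °C), PCR and Illumina NextSeq500 sequencing.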
# ELK1 = target: T2, ELK1 (Homo sapiens, UniProt P19419 1-428)
# T2 sequence: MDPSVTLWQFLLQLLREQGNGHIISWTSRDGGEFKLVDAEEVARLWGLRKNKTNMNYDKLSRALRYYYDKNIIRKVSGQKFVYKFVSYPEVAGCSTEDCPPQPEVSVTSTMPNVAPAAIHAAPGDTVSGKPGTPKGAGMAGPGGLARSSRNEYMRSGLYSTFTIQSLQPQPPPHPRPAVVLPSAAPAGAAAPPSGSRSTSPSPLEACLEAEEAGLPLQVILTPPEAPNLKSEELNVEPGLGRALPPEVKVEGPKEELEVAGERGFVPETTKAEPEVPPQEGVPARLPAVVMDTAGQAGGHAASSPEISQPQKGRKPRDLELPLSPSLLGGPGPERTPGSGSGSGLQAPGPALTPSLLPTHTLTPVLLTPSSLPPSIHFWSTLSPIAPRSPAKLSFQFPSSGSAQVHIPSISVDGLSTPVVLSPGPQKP
# Outline: as §1
# GABPA = target: T3, GABPA (Homo sapiens, UniProt Q06546 1-454)
# T3 sequence: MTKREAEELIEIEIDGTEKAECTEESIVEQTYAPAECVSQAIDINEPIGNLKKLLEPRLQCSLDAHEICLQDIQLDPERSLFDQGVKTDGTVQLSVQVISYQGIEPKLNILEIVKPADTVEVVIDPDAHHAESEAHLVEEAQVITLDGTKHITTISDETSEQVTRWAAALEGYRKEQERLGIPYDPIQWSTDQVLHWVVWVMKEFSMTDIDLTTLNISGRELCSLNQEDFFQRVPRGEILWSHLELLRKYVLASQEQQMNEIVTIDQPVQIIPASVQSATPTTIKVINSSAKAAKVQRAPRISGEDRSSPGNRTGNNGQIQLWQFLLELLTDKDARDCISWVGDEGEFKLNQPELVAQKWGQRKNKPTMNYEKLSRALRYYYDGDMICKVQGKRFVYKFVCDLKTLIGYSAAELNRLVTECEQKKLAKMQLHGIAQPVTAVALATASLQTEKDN
# Outline: as §1
# ERG = target: T4, ERG (Homo sapiens, UniProt P11308 1-479)
# T4 sequence: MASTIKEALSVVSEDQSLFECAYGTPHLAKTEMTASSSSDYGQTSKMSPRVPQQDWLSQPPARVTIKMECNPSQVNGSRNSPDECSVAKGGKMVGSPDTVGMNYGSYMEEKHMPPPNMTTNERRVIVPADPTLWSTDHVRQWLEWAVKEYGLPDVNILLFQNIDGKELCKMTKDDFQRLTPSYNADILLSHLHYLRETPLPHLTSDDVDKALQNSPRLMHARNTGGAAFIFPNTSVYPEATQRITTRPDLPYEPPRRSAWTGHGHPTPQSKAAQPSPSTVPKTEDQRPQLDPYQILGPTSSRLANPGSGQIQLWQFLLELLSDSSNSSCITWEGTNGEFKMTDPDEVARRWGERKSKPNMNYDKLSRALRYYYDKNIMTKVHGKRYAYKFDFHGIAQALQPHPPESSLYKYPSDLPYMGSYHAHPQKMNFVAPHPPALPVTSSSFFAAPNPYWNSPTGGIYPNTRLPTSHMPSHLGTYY
# Outline: as §1
# ELF1 = ELF1 (Homo sapiens, UniProt P32519 1-619)
# Outline: as §1
# EHF = target: T5, EHF (Homo sapiens, UniProt Q9NZC4 1-300)
# T5 sequence: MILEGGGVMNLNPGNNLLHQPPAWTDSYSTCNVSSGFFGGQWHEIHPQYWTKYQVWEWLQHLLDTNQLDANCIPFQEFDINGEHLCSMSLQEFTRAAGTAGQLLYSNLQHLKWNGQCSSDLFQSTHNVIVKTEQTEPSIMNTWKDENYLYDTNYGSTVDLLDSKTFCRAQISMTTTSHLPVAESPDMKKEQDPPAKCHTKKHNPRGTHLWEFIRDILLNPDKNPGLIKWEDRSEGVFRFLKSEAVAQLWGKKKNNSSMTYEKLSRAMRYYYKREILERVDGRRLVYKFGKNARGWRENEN
# Outline: as §1
# SPI1 = SPI1 (Homo sapiens, UniProt P17947 1-270)
# Outline: as §1
# SPIB = SPIB (Homo sapiens, UniProt Q01892 1-262)
# Outline: as §1
# ELK3 = target: T6, ELK3 (Homo sapiens, UniProt P41970 1-407)
# T6 sequence: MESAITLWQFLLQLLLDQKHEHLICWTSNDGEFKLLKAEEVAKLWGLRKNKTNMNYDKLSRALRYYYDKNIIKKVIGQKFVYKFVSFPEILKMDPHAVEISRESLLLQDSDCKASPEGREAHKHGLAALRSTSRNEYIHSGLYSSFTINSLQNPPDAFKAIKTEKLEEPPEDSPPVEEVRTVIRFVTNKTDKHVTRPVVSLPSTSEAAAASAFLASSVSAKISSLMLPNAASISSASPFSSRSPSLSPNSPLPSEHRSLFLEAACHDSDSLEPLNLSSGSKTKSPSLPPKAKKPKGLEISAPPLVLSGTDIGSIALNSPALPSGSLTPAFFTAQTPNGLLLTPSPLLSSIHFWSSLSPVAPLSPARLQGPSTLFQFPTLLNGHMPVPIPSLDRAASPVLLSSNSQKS
# Outline: as §1
# ETV5 = ETV5 (Homo sapiens, UniProt P41161 1-510)
# Outline: as §1
# ELF4 = ELF4 (Homo sapiens, UniProt Q99607 1-663)
# Outline: as §1
# ETV2 = target: T7, ETV2 (Homo sapiens, UniProt O00321 1-342)
# T7 sequence: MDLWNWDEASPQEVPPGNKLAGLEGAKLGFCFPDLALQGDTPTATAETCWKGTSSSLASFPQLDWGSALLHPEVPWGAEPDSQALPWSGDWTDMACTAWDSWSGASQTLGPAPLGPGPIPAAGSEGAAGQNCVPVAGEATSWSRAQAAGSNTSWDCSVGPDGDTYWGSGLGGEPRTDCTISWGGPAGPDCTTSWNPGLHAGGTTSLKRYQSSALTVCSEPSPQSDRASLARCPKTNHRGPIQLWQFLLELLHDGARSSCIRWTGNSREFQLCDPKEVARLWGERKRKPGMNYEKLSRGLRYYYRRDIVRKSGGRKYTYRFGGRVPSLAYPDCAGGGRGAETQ
# Outline: as §1
# ETV1 = ETV1 (Homo sapiens, UniProt P50549 1-477)
# Outline: as §1
# ERF = target: T8, ERF (Homo sapiens, UniProt P50548 1-548)
# T8 sequence: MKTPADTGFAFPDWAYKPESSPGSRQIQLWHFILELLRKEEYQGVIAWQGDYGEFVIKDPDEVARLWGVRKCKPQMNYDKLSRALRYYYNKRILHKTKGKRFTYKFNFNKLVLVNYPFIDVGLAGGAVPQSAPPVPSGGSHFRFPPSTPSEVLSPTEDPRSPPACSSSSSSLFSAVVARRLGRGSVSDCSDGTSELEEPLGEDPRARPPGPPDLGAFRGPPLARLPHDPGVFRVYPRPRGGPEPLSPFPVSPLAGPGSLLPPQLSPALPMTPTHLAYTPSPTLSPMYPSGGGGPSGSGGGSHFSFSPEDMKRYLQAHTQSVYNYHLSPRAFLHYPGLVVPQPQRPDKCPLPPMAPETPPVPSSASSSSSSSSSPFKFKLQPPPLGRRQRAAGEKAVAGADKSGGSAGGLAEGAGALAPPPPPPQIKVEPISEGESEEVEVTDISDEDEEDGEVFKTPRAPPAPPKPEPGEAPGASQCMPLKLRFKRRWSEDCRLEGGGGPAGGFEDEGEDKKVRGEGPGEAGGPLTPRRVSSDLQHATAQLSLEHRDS
# Outline: as §1
# ETS2 = target: T9, ETS2 (Homo sapiens, UniProt P15036 1-469)
# T9 sequence: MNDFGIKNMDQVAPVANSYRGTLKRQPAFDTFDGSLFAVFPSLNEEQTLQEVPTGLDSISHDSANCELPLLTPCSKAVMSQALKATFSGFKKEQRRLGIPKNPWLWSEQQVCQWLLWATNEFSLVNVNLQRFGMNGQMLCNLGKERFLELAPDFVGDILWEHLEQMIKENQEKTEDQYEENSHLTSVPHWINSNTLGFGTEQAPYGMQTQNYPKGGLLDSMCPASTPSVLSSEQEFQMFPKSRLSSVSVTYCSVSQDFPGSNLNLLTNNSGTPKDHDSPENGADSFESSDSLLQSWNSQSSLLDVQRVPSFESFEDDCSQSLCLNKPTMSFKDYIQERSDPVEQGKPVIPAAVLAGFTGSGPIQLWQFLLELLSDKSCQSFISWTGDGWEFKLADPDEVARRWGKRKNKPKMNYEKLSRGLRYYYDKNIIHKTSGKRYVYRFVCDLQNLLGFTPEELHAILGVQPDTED
# Outline: as §1
# ETV7 = target: T10, ETV7 (Homo sapiens, UniProt Q9Y603 1-341)
# T10 sequence: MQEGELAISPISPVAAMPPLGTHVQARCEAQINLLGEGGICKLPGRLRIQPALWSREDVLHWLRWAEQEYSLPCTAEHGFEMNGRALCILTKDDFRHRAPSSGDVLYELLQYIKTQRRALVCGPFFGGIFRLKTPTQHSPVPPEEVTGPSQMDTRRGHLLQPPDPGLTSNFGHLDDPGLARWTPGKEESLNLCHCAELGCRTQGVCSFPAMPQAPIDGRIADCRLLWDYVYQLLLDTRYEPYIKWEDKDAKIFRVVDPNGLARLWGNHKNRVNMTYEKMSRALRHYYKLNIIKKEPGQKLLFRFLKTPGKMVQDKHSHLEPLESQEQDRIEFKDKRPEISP
# Outline: as §1
# ETV6 = ETV6 (Homo sapiens, UniProt P41212 1-452)
# Outline: as §1
# Sequence of ELF1 (P32519 whole entry): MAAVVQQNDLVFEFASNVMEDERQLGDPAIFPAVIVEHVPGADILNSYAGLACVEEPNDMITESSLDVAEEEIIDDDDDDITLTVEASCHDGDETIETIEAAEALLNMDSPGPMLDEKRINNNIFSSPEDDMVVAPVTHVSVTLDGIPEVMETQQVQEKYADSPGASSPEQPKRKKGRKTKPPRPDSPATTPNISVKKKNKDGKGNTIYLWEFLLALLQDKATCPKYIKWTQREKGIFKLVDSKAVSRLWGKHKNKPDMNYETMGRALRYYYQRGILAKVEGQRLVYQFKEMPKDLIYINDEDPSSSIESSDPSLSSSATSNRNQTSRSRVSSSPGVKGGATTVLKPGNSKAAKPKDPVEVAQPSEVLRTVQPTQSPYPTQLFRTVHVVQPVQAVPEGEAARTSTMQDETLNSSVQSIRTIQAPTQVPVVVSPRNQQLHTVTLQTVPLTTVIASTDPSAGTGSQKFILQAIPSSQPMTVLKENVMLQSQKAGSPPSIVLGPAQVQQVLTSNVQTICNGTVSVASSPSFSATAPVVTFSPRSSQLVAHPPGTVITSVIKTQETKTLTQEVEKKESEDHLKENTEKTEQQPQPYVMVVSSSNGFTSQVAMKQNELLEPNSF
# Sequence of SPIB (Q01892 whole entry): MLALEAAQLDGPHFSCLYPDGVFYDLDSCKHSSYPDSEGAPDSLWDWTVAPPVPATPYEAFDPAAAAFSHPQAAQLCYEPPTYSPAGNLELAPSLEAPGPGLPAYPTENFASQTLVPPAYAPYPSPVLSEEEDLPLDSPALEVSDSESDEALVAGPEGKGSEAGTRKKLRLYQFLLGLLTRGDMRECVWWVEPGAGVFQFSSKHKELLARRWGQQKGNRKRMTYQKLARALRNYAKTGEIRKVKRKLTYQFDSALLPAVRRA
# Sequence of ETV6 (P41212 whole entry): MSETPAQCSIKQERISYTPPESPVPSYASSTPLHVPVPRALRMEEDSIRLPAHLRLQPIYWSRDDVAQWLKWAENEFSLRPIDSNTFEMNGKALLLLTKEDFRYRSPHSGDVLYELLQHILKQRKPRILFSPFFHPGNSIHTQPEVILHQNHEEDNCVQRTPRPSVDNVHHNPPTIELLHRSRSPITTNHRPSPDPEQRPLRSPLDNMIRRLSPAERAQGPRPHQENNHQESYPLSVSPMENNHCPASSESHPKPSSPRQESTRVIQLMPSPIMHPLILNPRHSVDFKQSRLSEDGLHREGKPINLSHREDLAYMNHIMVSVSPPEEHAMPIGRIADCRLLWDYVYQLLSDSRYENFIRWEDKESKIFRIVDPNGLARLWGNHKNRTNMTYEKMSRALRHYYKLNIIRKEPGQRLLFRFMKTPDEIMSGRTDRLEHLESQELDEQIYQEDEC
# Sequence of ETV5 (P41161 whole entry): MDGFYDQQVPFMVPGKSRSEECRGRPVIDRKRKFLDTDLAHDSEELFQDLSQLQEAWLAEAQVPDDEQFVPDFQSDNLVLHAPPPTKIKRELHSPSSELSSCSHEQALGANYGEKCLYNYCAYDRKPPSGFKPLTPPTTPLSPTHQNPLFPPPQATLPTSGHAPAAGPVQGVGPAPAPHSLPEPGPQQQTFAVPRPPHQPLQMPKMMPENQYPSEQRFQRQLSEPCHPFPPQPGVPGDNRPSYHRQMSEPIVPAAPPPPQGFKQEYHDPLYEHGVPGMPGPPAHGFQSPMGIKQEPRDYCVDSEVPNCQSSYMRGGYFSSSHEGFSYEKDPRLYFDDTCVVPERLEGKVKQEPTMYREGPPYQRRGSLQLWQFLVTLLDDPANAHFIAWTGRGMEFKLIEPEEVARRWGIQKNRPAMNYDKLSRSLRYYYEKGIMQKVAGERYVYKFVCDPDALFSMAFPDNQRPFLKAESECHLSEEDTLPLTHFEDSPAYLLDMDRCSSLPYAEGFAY
# Sequence of ETV1 (P50549 whole entry): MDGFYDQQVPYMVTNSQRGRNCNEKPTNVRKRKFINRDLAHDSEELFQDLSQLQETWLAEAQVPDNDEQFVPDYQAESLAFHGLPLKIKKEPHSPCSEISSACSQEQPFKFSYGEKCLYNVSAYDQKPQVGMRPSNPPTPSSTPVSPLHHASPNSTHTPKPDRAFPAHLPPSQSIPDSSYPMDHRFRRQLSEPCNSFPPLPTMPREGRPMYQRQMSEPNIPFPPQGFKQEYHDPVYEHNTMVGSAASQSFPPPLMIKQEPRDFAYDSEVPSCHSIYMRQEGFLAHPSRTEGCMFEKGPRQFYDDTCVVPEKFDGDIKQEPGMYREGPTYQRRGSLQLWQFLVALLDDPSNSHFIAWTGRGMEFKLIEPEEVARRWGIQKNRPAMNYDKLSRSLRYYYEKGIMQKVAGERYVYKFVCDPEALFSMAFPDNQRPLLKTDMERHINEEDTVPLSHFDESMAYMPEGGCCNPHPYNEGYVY
# Sequence of ELF4 (Q99607 whole entry): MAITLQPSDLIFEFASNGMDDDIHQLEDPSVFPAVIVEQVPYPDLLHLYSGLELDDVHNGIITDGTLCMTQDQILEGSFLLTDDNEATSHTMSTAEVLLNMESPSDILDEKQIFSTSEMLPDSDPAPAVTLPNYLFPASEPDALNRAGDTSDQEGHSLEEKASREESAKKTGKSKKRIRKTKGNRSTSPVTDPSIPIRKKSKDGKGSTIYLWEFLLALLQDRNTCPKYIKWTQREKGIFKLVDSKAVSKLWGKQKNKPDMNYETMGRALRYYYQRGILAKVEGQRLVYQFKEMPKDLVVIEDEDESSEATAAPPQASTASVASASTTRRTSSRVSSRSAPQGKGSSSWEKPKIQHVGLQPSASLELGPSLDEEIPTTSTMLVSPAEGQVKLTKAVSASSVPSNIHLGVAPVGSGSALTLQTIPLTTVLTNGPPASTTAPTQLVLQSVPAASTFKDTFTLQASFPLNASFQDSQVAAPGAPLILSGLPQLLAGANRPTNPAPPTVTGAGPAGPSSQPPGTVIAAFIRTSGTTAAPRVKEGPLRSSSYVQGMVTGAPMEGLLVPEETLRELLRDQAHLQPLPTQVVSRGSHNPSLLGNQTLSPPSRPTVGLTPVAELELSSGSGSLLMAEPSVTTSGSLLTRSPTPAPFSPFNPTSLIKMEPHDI
sequence,measurement,setting,value
CATACA,binding signal,FLI1,"1.11 fold enrichment (6-mer frequency, TF over GST control)"
same,binding signal,ELK1,"1.04 fold enrichment (6-mer frequency, TF over GST control)"
same,binding signal,GABPA,"1.08 fold enrichment (6-mer frequency, TF over GST control)"
same,binding signal,ERG,"1.07 fold enrichment (6-mer frequency, TF over GST control)"
same,binding signal,ELF1,"1.06 fold enrichment (6-mer frequency, TF over GST control)"
same,binding signal,EHF,"1.03 fold enrichment (6-mer frequency, TF over GST control)"
same,binding signal,SPI1,"1.05 fold enrichment (6-mer frequency, TF over GST control)"
same,binding signal,SPIB,"1.08 fold enrichment (6-mer frequency, TF over GST control)"
same,binding signal,ELK3,"1.22 fold enrichment (6-mer frequency, TF over GST control)"
same,binding signal,ETV5,"1.05 fold enrichment (6-mer frequency, TF over GST control)"
same,binding signal,ELF4,"1.15 fold enrichment (6-mer frequency, TF over GST control)"
same,binding signal,ETV2,"1.1 fold enrichment (6-mer frequency, TF over GST control)"
same,binding signal,ETV1,"1.02 fold enrichment (6-mer frequency, TF over GST control)"
same,binding signal,ERF,"1.15 fold enrichment (6-mer frequency, TF over GST control)"
same,binding signal,ETS2,"1.06 fold enrichment (6-mer frequency, TF over GST control)"
same,binding signal,ETV7,"1.1 fold enrichment (6-mer frequency, TF over GST control)"
same,binding signal,ETV6,"1.01 fold enrichment (6-mer frequency, TF over GST control)"
